An excerpt weighted towards active compounds, which were near 3% of everything screened.
Sm TGR inh = blocks Schistosoma mansoni thioredoxin glutathione reductase; Q962Y6; purified TGR, DTNB reduction, TNB absorbance 405 nm; Potency, µM (series often up to 114 µM), without a hit: top-dose activity change, negative = inhibition, usual class: inhibitors; actives 3% (n = 360,000); active = well fitted inhibition curve with a large enough effect; inconclusive = small, poorly fitted or top-dose-only effect; inactive = no such curve, though single readings can be large or run the other way; note: % is set by controls: 0 for no effect and ±100 for the full control effect; nearly all actives have a fitted effect of over 60% in size
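TGR 20 nM + NADPH 100 uM (dispensed conc.), cpd preinc 15 min RT; start with NADPH (500 uM addition) then DTNB (15 mM addition). Kinetic TNB absorbance, 405 nm filter. Four-parameter Hill fit across titration.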
SARS PLP yeast = inhibitors of SARS-CoV papain-like protease in yeast; S. cerevisiae expressing SARS-CoV PLpro, growth rescue; Potency, µM (titrated, usually from 32.9 µM), without a hit: at the top dose activity, positive = growth rescue, usual class: activators; actives 0.19% (n = 330,000); AID 485353; calls by dose curve; note: 0% is about no effect; nearly all actives have a fitted effect of over 55% in size
Numbers without * were called inactive. Potency is the fitted concentration of half-maximal effect.

How did COc1ccc(O)c(/C=N/NC(=O)c2ccc(CSc3nc(C)cc(C)n3)cc2)c1 do in these assays?
Sm TGR inh: 1.9%; SARS PLP yeast: inconclusive

Results for COc1ccc(CNC(=O)C(=O)NCC(c2ccco2)S(=O)(=O)c2ccc(Cl)cc2)cc1 (centres undefined) ?
Sm TGR inh: 11.2µM*

Results for CN(C1CCCCC1)S(=O)(=O)c1ccc2c(c1)c(=O)c(C(=O)N1CCN(c3ccccc3F)CC1)cn2C ?
Sm TGR inh: -10.1%

Results for Cc1cccc(N2C(=O)N(Cc3ccc(C(C)(C)C)cc3)c3ccccc3S2(=O)=O)c1 ?
Sm TGR inh: 6.5%

How did CNS(=O)(=O)c1cn(CC(=O)N2CCN(c3ccc(C(C)=O)cc3)CC2)cc1S(=O)(=O)NC do in these assays?
Sm TGR inh: -1.6%

What do the screens show for `CC(Sc1nnc(Cc2cccs2)n1C1CCCCC1)C(=O)NCc1ccco1` (centres undefined)?
Sm TGR inh: 50.1µM*; SARS PLP yeast: -3.5%

What do the screens show for `CCOc1cc(C(=O)OCC(=O)NCc2ccco2)cc(OCC)c1OCC`?
Sm TGR inh: 25.1µM*; SARS PLP yeast: 6.0%

How did CCOC(=O)c1[nH]c2ccccc2c1NC(=O)c1ccccc1OCC do in these assays?
Sm TGR inh: 7.4%

Results for Cc1c(Cl)ccc2c1NC(=O)[C@]21N[C@@H](CCC(N)=O)[C@H]2C(=O)N(c3ccc(F)cc3)C(=O)[C@H]21 ?
Sm TGR inh: 12.6µM*; SARS PLP yeast: -12.3%

Results for C#CCOCCOCCOCCNc1nc(N2CCN(C(=O)[C@H](CCC(=O)O)n3cc(C(N)Cc4ccc(O)cc4)nn3)CC2)nc(N2CCN(C(=O)[C@H](CCC(=O)O)n3cc(C(N)CC(C)C)nn3)CC2)n1 (some centres undefined) ?
Sm TGR inh: 35.5µM*; SARS PLP yeast: -0.5%

Results for COCCCNC(=O)c1oc2c(c1C)-c1nn(Cc3cccc(Cl)c3)cc1CC2 ?
Sm TGR inh: -7.0%

How did Cc1ccc(CSc2nnc(-n3c(=O)c(C#N)cc4c(=O)n5cc(C)ccc5nc43)s2)cc1 do in these assays?
Sm TGR inh: 1.2%

How did C=CCN=c1scc(-c2ccc3c(c2)NC(=O)CO3)n1/N=C(\C)c1ccccn1 do in these assays?
Sm TGR inh: 35.5µM*; SARS PLP yeast: 4.3%

How did COc1ccc(Nc2c(-c3ccc(C)o3)nc3cc(C)ccn23)cc1 do in these assays?
Sm TGR inh: -23.1%

Results for COc1cc(/C=N/NC(=O)CN2CC(c3ccccc3)CC2=O)ccc1OC(=O)N(C)C (centres undefined) ?
Sm TGR inh: 8.0%; SARS PLP yeast: 0.8%

What do the screens show for `CCCC(=O)N(Cc1cc(=O)[nH]c2ccccc12)c1ccc(OC)cc1`?
Sm TGR inh: -0.9%; SARS PLP yeast: 1.1%

How did CCOC(=O)C1CCN(C(=O)c2cnn(-c3ccc(F)cc3)c2-n2cccc2)CC1 do in these assays?
Sm TGR inh: -8.6%

Results for N#CC1=C2SCN(Cc3ccco3)CN2C(=O)CC1c1cccc2ccccc12 (centres undefined) ?
Sm TGR inh: -32.6%; SARS PLP yeast: 9.3%

Results for COc1ccc(-n2nnc(C(=O)Nc3ccccc3F)c2N)cc1 ?
Sm TGR inh: -2.8%

Results for COc1ccc(S(=O)(=O)Cc2ccc(C(=O)NCc3cccnc3)o2)cc1 ?
Sm TGR inh: 35.5µM*; SARS PLP yeast: 9.3%

How did Cc1ccc(CNC(=O)CCS(=O)(=O)c2ccc(Br)s2)o1 do in these assays?
Sm TGR inh: 10µM*; SARS PLP yeast: -6.2%

How did O=C(NCc1ccco1)/C(=C\c1ccco1)NC(=O)c1ccc(Br)o1 do in these assays?
Sm TGR inh: 28.2µM*; SARS PLP yeast: 11.5%

Results for CCC1CCCCN1S(=O)(=O)c1ccc(NC(=O)c2nc(S(C)(=O)=O)ncc2Cl)cc1 (centres undefined) ?
Sm TGR inh: 2µM*; SARS PLP yeast: -4.6%

Results for COCC(=O)N(Cc1nc2sc(C)c(C)c2c(=O)[nH]1)C1CCCCC1 ?
Sm TGR inh: 8.6%; SARS PLP yeast: 0.6%

What do the screens show for `COc1cccc(C(=O)Nc2ccc(NC(C)=O)cc2)c1`?
Sm TGR inh: 1.7%; SARS PLP yeast: 2.9%

What do the screens show for `CCCCSCCCNC(=O)CN1C(=O)COc2ccc(S(=O)(=O)N3CCC(C)CC3)cc21`?
Sm TGR inh: -9.4%

Results for Cc1cccc(N2CCN(C(=O)C3CCN(C(=O)c4cc5sccc5n4C)CC3)CC2C)c1 (centres undefined) ?
Sm TGR inh: 1.2%

How did COc1ccc(CNC(=O)c2ccc(Cn3cc(Br)cn3)o2)cc1 do in these assays?
Sm TGR inh: inconclusive; SARS PLP yeast: -1.0%

Results for COC(=O)c1cc2sc(C)cc2n1Cc1nc(-c2ccc(C)cc2)oc1C ?
Sm TGR inh: 3.3%

What do the screens show for `CCC(=O)N1c2ccc(S(=O)(=O)CCC(=O)N3CCN(c4cc(C)ccc4C)CC3)cc2CC1C` (centres undefined)?
Sm TGR inh: -0.9%

How did Cc1ccc(C(=O)n2nnc3ccccc32)cc1[N+](=O)[O-] do in these assays?
Sm TGR inh: -6.5%; SARS PLP yeast: -18.4%

Results for COc1cccc(/C=N/NC(=O)CSc2ccccc2C)c1OC ?
Sm TGR inh: 13.0%; SARS PLP yeast: 8.8%

How did COc1ccccc1/C=C(\C#N)c1nc(-c2cc3ccccc3oc2=O)cs1 do in these assays?
Sm TGR inh: 0.6%

What do the screens show for `O=C(c1ccco1)N1CCN(Cc2cc(=O)oc3cc(O)ccc23)CC1`?
Sm TGR inh: 44.7µM*; SARS PLP yeast: 0.3%

What do the screens show for `Cc1ccc(S(=O)(=O)/N=C2/C=C(Sc3ncn[nH]3)C(=O)c3ccccc32)cc1`?
Sm TGR inh: 0.316µM*; SARS PLP yeast: -75.4%

How did CCn1c(NCc2cccc(Cl)c2)nc2ccccc21 do in these assays?
Sm TGR inh: 0.0%

What do the screens show for `Cc1ccc(NC(=O)Cn2c(=O)n(CCCCC(=O)NCc3ccco3)c(=O)c3ccccc32)cc1`?
Sm TGR inh: -21.2%; SARS PLP yeast: 1.4%

Results for Nc1cc(N2CCNCC2)c([N+](=O)[O-])cc1Cl ?
Sm TGR inh: -10.5%; SARS PLP yeast: -11.1%

How did Cc1cc2c(cc(C(=O)OCC(=O)NCc3ccco3)n2C)s1 do in these assays?
Sm TGR inh: -15.0%; SARS PLP yeast: -5.4%

Results for COC(=O)C1=C(C)N(C)C(=S)N(C)C1c1cccc(Br)c1 (centres undefined) ?
Sm TGR inh: inconclusive; SARS PLP yeast: 19.8%

What do the screens show for `CC(=O)c1cccc(NC(=O)c2cc(-c3ccncc3)nc3ccccc23)c1`?
Sm TGR inh: -4.1%; SARS PLP yeast: -7.1%

How did Cc1ccc(CNC(=O)Nc2ccc(F)cc2F)n1C do in these assays?
Sm TGR inh: 31.6µM*; SARS PLP yeast: -1.5%

What do the screens show for `CC(=O)OCn1ncc(N2CCOCC2)c(Br)c1=O`?
Sm TGR inh: inconclusive; SARS PLP yeast: 0.0%

How did CC(C)C(NC(=O)/C(=C/c1ccco1)NC(=O)c1ccc(Br)o1)C(=O)O (centres undefined) do in these assays?
Sm TGR inh: 35.5µM*; SARS PLP yeast: -0.6%

Results for Cc1ccc2c(c1)C(CCN)C(=O)N2Cc1ccccc1 (centres undefined) ?
Sm TGR inh: -11.4%; SARS PLP yeast: 1.0%

Results for CCOc1cc(C(=O)Nc2ccc3oc(-c4ccc(CC)cc4)nc3c2)cc(OCC)c1OCC ?
Sm TGR inh: -1.9%
